Shn3 3UTR inh: reduces Shn3 3'UTR luciferase signal in osteoblasts | inhibition, % at 12.5 µM | Clone20 osteoblast Shn3 3'UTR firefly luciferase, 24 h | 360,000 tested, 0.52% active;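 active means mean inhibition of at least 75% with every replicate also reaching 75%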
LGR2 inh: Drosophila LGR2 receptor signaling inhibition; inhibition, % at 9.99 µM; HEK293 LGR2, CRE-luciferase, bursicon-stimulated, 4 h; 380,000 tested, 0.35% active;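 active means drop in luminescence signal, shown as inhibition above about 50% in the replicate tests, limit read from the data, passing the limit was not always enough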;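 further: agonist challenge used bursicon conditioned medium at about half maximal strength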
EBV LMP1 NFkB: reduces LMP1-driven NF-kappaB luciferase signal; LMP1-induced NF-kappaB luciferase reporter cells, luminescence; 350,000 tested, 0.69% active; inhibition, % at 12.5 µM; in the data active means inhibition above about 41%
PAX8 inh HTS: PAX8 transcriptional activity inhibition; 360,000 tested, 1.2% active; RMG-I TPO-luciferase reporter, SteadyGlo, 24 h; inhibition, % at 12.6 µM;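 active means mean replicate inhibition at least 60% with every replicate also reaching 60%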;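 further: luciferase light reporting Pax8 driven TPO promoter activity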
EWS-Fli block: EWS/Fli transcriptional activity inhibition; AID 651661; inhibition, % at 12.6 µM; A673 NR0B1-luciferase reporter, viability-normalised; 350,000 tested, 0.67% active;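 active means mean inhibition of at least 50% after viability correction, with every replicate also passing that limit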;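 further: firefly luciferase signal divided by Alamar Blue viability fluorescence both relative to DMSO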
TRPM1 prom inh: MITF TRPM1 promoter inhibition in SK-MEL-5 cells. SK-MEL-5 TRPM1 promoter luciferase, 24 h. inhibition, % at 12.5 µM. 330,000 tested, 0.83% active;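 active means mean inhibition across replicates of 60% or more, whatever share of single replicates reaches that level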
Hits are given with their value; 0 = inactive; ? = inconclusive; - = not tested or not shown. The list is not random: actives were taken first. Their share in the collection is about 2.2%.

SMILES	Shn3 3UTR inh	LGR2 inh	EBV LMP1 NFkB	PAX8 inh HTS	EWS-Fli block	TRPM1 prom inh
O=C(Cn1nc(Cc2ccncc2)c2ccccc2c1=O)N1CCN(C(=O)c2ccco2)CC1	0	0	0	0	0	0
C[C@H](O)C#Cc1ccc([C@H]2[C@H]3CN(C(=O)Nc4ccccc4)CCCCN3[C@H]2CO)cc1	-	0	-	69	0	-
COc1cc2cc(c1Cl)N(C)C(=O)CC(OC(=O)C(C)N(C)C(C)=O)C1(C)OC1C(C)C1CC(O)(NC(=O)O1)C(OC)C=CC=C(C)C2 (configuration not stated)	0	0	0	74.2	0	0
COc1ccc(-c2cn(CC[C@H]3CC[C@@H](NC(=O)Cc4ccccn4)[C@@H](CO)O3)nn2)cc1	-	0	-	88	0	-
CO[C@@H]1CN(C)C(=O)c2ccc(NC(=O)NC(C)C)cc2OC[C@H](C)N(Cc2ccccc2)C[C@H]1C	-	0	-	-	0	-
CC(C)c1ccc(/C=N/NC(=O)c2ccccn2)cc1	-	75	0	0	0	0
Cc1cc(C)c2nc(C)cc(Nc3ccc(C(=O)NCCO)cc3)c2c1	-	0	0	0	0	0
CCCC#Cc1ccc([C@@H]2[C@@H](CO)N3C(=O)CN(C(=O)NCCC)C[C@H]23)cc1	-	0	-	0	0	-
CC(=O)N1[C@H](C(=O)NCc2ccc(F)cc2)[C@@H](CO)[C@@H]2Cn3c(cccc3=O)[C@@H]21	-	0	-	0	0	-
CNC[C@H]1OCCCC[C@H](C)Oc2ccc(NS(=O)(=O)c3ccccc3)cc2C(=O)N([C@H](C)CO)C[C@@H]1C	-	0	-	0	0	-
CO[C@@H]1CN(C)C(=O)c2ccc(NC(=O)C3CCOCC3)cc2OC[C@H](C)NC[C@@H]1C	-	0	-	-	0	-
C[C@H](CO)N1C[C@H](C)[C@@H](CN(C)C(=O)Nc2cccc3ccccc23)OCc2cnnn2CCCC1=O	-	0	-	0	0	-
COc1ccc(NC(=O)N(C)C[C@H]2Oc3c(NC(=O)Nc4c(C)noc4C)cccc3C(=O)N([C@@H](C)CO)C[C@H]2C)cc1	-	0	-	-	0	-
C[C@@H]1CN([C@H](C)CO)C(=O)c2cc(NC(=O)c3ccncc3)ccc2O[C@@H](C)CCCCO[C@@H]1CN(C)S(=O)(=O)c1ccc(F)cc1	-	0	-	-	0	-
C[C@H]1CN([C@@H](C)CO)C(=O)c2cc(NC(=O)CCN3CCOCC3)ccc2O[C@H]1CN(C)CC1CCCCC1	-	0	-	0	0	-
COc1ccc(S(=O)(=O)N2CCCCC2)cc1NC(=O)c1ccc([N+](=O)[O-])o1	0	0	0	0	0	85
CN(C)c1ccc2c(c1)[C@@H]1C[C@H](CC(=O)NCc3ccc(Oc4ccccc4)cc3)O[C@@H](CO)[C@@H]1O2	-	-	-	0	0	-
COc1ccccc1C(=O)Nc1ccc2c(c1)OC[C@H](C)N(CC1CC1)C[C@@H](C)[C@H](OC)CN(C)C2=O	-	0	-	-	0	-
Cc1nn(C)cc1NC(=O)C[C@H]1CC[C@@H]2[C@@H](COc3ccc(NC(=O)NC(C)C)cc3C(=O)N2C)O1	-	0	-	0	0	-
CC(C)C#Cc1cnc2c(c1)C(=O)N([C@@H](C)CO)C[C@@H](C)[C@@H](CN(C)Cc1ccccc1)O2	-	0	-	-	0	-
O=C(Nc1ccc2c(c1)OCCO2)c1cccc2nc3ccccc3nc12	0	-	0	-	-	73
COc1cccc(-c2nnc3n2N=C(C(C)(C)C)CS3)c1	0	-	65	0	-	?
O=C(OCc1cccc(Cl)c1)c1cc([N+](=O)[O-])ccc1N1CCOCC1	0	0	0	74	0	0
NC(N)=NN=C(c1ccc(F)cc1)c1ccc(C(F)(F)F)cc1	0	?	0	95.4	0	102.8
O=C1C=C(N(CCO)Cc2ccccc2)c2ccccc2C1=O	0	-	0	-	-	106
SMILES	Shn3 3UTR inh	LGR2 inh	EBV LMP1 NFkB	PAX8 inh HTS	EWS-Fli block	TRPM1 prom inh
O=C(C[C@H]1CC[C@@H](NC(=O)CN2CCOCC2)[C@H](CO)O1)NCCc1ccncc1	-	0	-	0	0	-
Cc1noc(C)c1S(=O)(=O)Nc1ccc2c(c1)C(=O)N([C@H](C)CO)C[C@H](C)[C@H](CN(C)Cc1ccc(C(F)(F)F)cc1)OCCCC[C@@H](C)O2	-	0	-	0	-	-
Cc1ccnc2c1ccc1cccnc12	92	0	80	80	0	79
O=C(N/N=C/c1c[nH]c2ccccc12)c1cc(Br)ccc1O	0	0	0	0	0	0
O=C(Nc1ccc2c(c1)[C@@H]1C[C@H](CC(=O)N3CCc4ccccc4C3)O[C@@H](CO)[C@@H]1O2)C1CCC1	-	0	-	0	0	-
CN1C(=O)c2cc(NC(=O)c3cccc(Cl)c3)ccc2OC[C@@H]2O[C@H](CC(=O)NC3CCCCC3)CC[C@@H]21	-	0	-	76	0	-
C[C@@H]1CN([C@H](C)CO)C(=O)c2cccc(NS(C)(=O)=O)c2O[C@@H]1CN(C)S(C)(=O)=O	-	0	-	-	0	-
COc1ccc(/C=N/NC(=O)CCC(=O)Nc2ccccc2)cc1OC	0	0	0	0	0	0
O=C(Nc1ccc(Cl)c(Cl)c1)N[C@@H]1CC[C@H](CCn2cc(C3CCCCC3)nn2)O[C@H]1CO	-	0	-	113	0	-

Source: PubChem BioAssay (Broad Institute)
